Experimental data from PubChem BioAssay (Tox21).
Activity calls are given as the source filed them. Where a call stands in place of a potency, no number is given. Calls follow the shape of the full dose curve.

Experiment: G protein-coupled receptor (GPCR) small molecule agonists, calcium flux assay: HEK293 wild type cell line counter screen (AID 1920065)
Conditions: HEK293 WT calcium flux, fluorescence, agonist mode; series mostly up to 57.6 µM
From the text: U.S. Tox21 Program National Center for Advancing Translational Sciences [NCATS] Division of Preclinical Innovation [DPI] U.S. Environmental Protection Agency [EPA] National Institutes of Environmental Health Sciences [NIEHS] National Toxicology Program [NTP] U.S. Food and Drug Administration [FDA] Assay overview: The increased intracellular calcium release that occurred upon G protein-coupled receptor (GPCR) activation led to the frequent use of calcium flux assays to detect GPCR activation. For the purpose of studying and screening compounds that may activate GPCR, receptor-overexpressing models were typically generated using Hek293 wild-type (WT) cells. In order to eliminate the compounds that may have induced calcium release for non-specific activation, a counter-assay utilizing calcium flux on Hek293 WT cells was performed. The data were formulated in order to serve as a control for any calcium flux detection utilizing Hek293 cells with either GPCR overexpression or gene modification. The procurement of Hek293 WT cells from ATCC. Fluorescence intensity can be utilized to determine the activation of the compound in a calcium flux assay. As a counter control, this cell line was utilized to screen the Tox21 10K compound library.
Assay Protocol Summary: Hek293 cells were dispensed at 1500cells/4uL/well in 1536-well black wall/clear bottom plates using a multidrop dispenser. After the assay plates were incubated at a 37 C/5% CO2 incubator for 18 hours, 4 uL of Calcium Dye Solution was added to each well. The plates were incubated at 37 C for 1 hour. For agonist mode, 23 nL of compounds dissolved in DMSO, positive control (ATP) or DMSO only was transferred to the assay plate by a pin tool station. The fluorescence intensity in the plates was measured using FDSS 7000EX kinetic plate reader with a filter set of Ex/Em=480/540 for 3 min at 1 sec intervals. Each test compound was measured at 15 concentrations and in triplicates.

Row | SMILES | Potency
1 | CC(CN1c2ccccc2Sc2ccccc21)N(C)C (stereo not given) | inactive
2 | C1=Cc2ccccc2C1 | inactive
3 | Cc1c(C(=O)c2c[nH]n(C)c2=O)ccc(S(C)(=O)=O)c1C1=NOCC1 | inactive
4 | C=CCCC(=O)/C=C/C1C(C)=CCCC1(C)C (stereo not given) | inactive
5 | CO[C@@H]1[C@@H](O[C@@H]2O[C@H](C)[C@@H](O[C@H]3C[C@@](C)(O)[C@@H](O)[C@H](C)O3)[C@H](N(C)C)[C@H]2O)[C@@H](CC=O)C[C@@H](C)[C@@H](O[C@@H]2CC[C@H](N(C)C)[C@@H](C)O2)/C=C/C=C/C[C@@H](C)OC(=O)C[C@H]1OC(C)=O | inactive
6 | O=C(O)c1cc(O)c(O)c(O)c1 | inactive
7 | CC(C=O)c1ccccc1 (stereo not given) | inactive
8 | CCOC(=O)CN1CCCC1=O | inactive
9 | CCN(C=O)CC | inactive
10 | CC(C)(C)c1n[nH]c(=O)n(N)c1=O | inactive
11 | O=c1[nH]c(=O)c2cn[nH]c2[nH]1 | inactive
12 | C=CCCCCCCCCC(=O)OCCCC | inactive
13 | O=C1CCC(=O)O1 | inactive
14 | Cc1ccc(C(C)(C)C)cc1 | inactive
15 | c1ccc2cnccc2c1 | inactive
16 | CC(C)(C)c1ccc(O)c(O)c1 | inactive
17 | CCCOCCOCCO | inactive
18 | CCN1CCC[C@H]1CNC(=O)c1c(O)c(Cl)cc(Cl)c1OC | inactive
19 | CCSC(=O)N(CC)CC | inactive
20 | COc1ccc(C(=O)CC(=O)c2ccc(C(C)(C)C)cc2)cc1 | inactive

Row | SMILES | Potency
21 | C[CH2][Ge]([Cl])([CH2]C)[CH2]C | inactive
22 | CCC(C)C(=O)OCCc1ccccc1 (stereo not given) | inactive
23 | O=C(O)CNC(=O)c1ccc(CO)o1 | inactive
24 | C/C=C/C(=O)O | inactive
25 | CC(=O)O[C@H](CC(=O)[O-])C[N+](C)(C)C | inactive
26 | CC1CNCC(C)O1 (stereo not given) | inactive
27 | CCCCCCc1ccc(-c2ccc(C#N)cc2)cc1 | inactive
28 | CCCO | inactive
29 | CCCCCCCCCCCCCCO | inactive
30 | C=CC(=O)O[C@H]1C[C@@H]2CC[C@@]1(C)C2(C)C | inactive
31 | O=C(O)CNc1ccccc1 | inactive
32 | Nc1nnnn1-c1ccccc1 | inactive
33 | CC(C)(CC(=O)O)C(=O)O | inactive
34 | CCCCCCOC(=O)CC | inactive
35 | CC(CCO)CCc1ccccc1 (stereo not given) | inactive
36 | C[N+](C)(C)CCO | inactive
37 | CCCCCC(=O)CC | inactive
38 | NS(=O)(=O)c1ccc(NC(=O)CCC(=O)O)cc1 | inactive
39 | O=S(=O)(O)c1cccc2ccccc12 | inactive
40 | CCN(CC)CC(=O)Oc1ccc(NC(C)=O)cc1 | inactive
